Measurements published in the supplement of paper PMC6555819.

Each sequence was assayed on RARa:RXR (NR concentration 270 nM, RXRa partner concentration 90 nM) (assay: PBM binding z-score (relative to random genomic background probes); higher = stronger binding; sequences stand for … in GC…GCGATTGACAGCGTAGAATGAAGG).
Method in brief: (§1)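 For binding z-scores, the reference was random background probes on custom Agilent 4×180K protein-binding microarrays. These arrays were incubated 1 h with ligand-free nuclear receptor dimers in PBS pH 7.4, 2% milk, 0.02% Triton X-100, 1 mM DTT, 0.2 mg/mL BSA and 0.4 mg/ml salmon testes DNA. Fluorescence was scanned after antibody detection of each partner (one per run) and regression-normalized.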

Sequence	PBM binding z-score
ATATGTAGGTTATAGGGTCATTCAGTTTGCGCAT	5.18
ATCTCTAAGTAACAAGTTCAGTGAAAGAGAGGAC	1.18
AGTGAAAGTTCATCTAGGTAACGTAAGATATGCT	3.24
TCTAGTAGATCAATAGAGGTTAAGAAAGTGCGCT	1.81
CCTACTGGGCCAAGGTTATTGATCAGTCAAAGCA	0.421
ATATGTAGGTTAATGGTCATTCAGGTTGGTTCGC	0.723
GATACAGGGTCAGCTAGAGGCCAGTGTATGGAAA	4.54
TAGCCTAGGTCAGGTCGGGCCAGTATACGCTATA	1.25
GCCTGTAGATCAAGGTTAAGAAAGACTAAGCTAA	0.885
CCTATTAGTTAACCATAAGGGCAACCGAAGCTCG	0.812
TAGCCTAGGTCAGATCGGGCCAGAATACGCTATA	1.87
CCTGCTAGGTCATGGTCAGATAATCTACAGTATG	2.59
AGACTGAGGTTAAGATCAGGGAAACAGAATACAT	1.84
GGAACGAGGGCATTCGAGTTGGTAGCATGGCGAT	0.386
TTACCAAGATGAGCTGAGGTCGTTGATCCAACTC	1.35
TCGGCTAGGTCAGTTGGTCAGCTAACGAGCTGCC	0.266
TCTTGTAGATCAAGCCGGTTAAGAAAGCCTGAGT	0.402

What follows are sequences tested on RARa homodimer (NR concentration 270 nM) in the same assay as above.
Method in brief: as §1

Sequence	PBM binding z-score
TCATATAGGTACATGCTAGGTGAAAGTCCGATCT	0.997
CGAACTAAGTCAAGGACAGTGAATCTCCGCACGC	-0.646
AATACAGGGTCACTAGGCGAGAGTAGGTACGAAT	1.4
CGTCCAAGGTCAAAGGTCAGAGAAGAGATGACGG	1.92
TATAGTTGGTCAAAGGTCACACACTCGAAATGCG	2.66
TTACCAAGGTGAAAGGTTGTTGATGCACGCCTTG	0.397
ACTAGCAGGCCAAGTTTGGGTCGCTCAAACAAAG	-1.09
CTCGAAAGGTCGTGCTCAGGTGAGTAGACCAAAC	-0.171
GGAACGAGGGCATTCTAGTTGATAGCATGGCGAT	-0.43
CCAGACAGCTGAAAGGTAACTCAGTCTGGTACGC	-0.368
CGAACTAGGTCATCCAGAACAGTGAATACATTGA	0.855
TCTTGTAGATCAGCAGATTAAGAAAGCTGGCCAA	0.205
ACTATTAGTTGACTTAGGGAAACCGATACGACGC	0.75
CGAACTGGGTCATTGACAGGACAGTGAATAGTAA	0.276
TCTCGGAGGACACCAAGGTCAGAGCTTTCCAGAG	-0.289
TCTTGTAGACCAATAGAGGTTAAGAAAGTGCGCT	0.38
GCTAGTTGGTCAGTAAAAAGTCACACACCGGTCG	0.758
AGAACGAGGGCAGGCTGAGTTGATAGCAGAGTAG	-0.536
CCGAGGAGGTTATGGGGCATTCAGGCAACGGTGA	-0.195
CCTAGCAGGCCAATCTGGGTTACTCAAGGCTTGA	-0.89

Sequence	PBM binding z-score
ACTATTAGTTGACTTAGGGCAAGCGATACGACGC	0.794
CCTTACGGGGCACTGACAGGTTATAGCATTTGGA	0.0601
ATATGTAGGTTATAGGGTCATTCAGTTTGCGCAT	1.96
ATCTCTAAGTAACAAGTTCAGTGAAAGAGAGGAC	1.73
AGTGAAAGTTCATCTAGGTAACGTAAGATATGCT	1.4
TCTAGTAGATCAATAGAGGTTAAGAAAGTGCGCT	0.23
CCTACTGGGCCAAGGTTATTGATCAGTCAAAGCA	-0.486
ATATGTAGGTTAATGGTCATTCAGGTTGGTTCGC	1.49
GATACAGGGTCAGCTAGAGGCCAGTGTATGGAAA	-0.191
TAGCCTAGGTCAGGTCGGGCCAGTATACGCTATA	-1.19
GCCTGTAGATCAAGGTTAAGAAAGACTAAGCTAA	-1.02
CCTATTAGTTAACCATAAGGGCAACCGAAGCTCG	1.42
TAGCCTAGGTCAGATCGGGCCAGAATACGCTATA	-0.627
CCTGCTAGGTCATGGTCAGATAATCTACAGTATG	0.0727
AGACTGAGGTTAAGATCAGGGAAACAGAATACAT	-0.0293
GGAACGAGGGCATTCGAGTTGGTAGCATGGCGAT	-0.393
TTACCAAGATGAGCTGAGGTCGTTGATCCAACTC	-0.33
TCGGCTAGGTCAGTTGGTCAGCTAACGAGCTGCC	-0.561
TCTTGTAGATCAAGCCGGTTAAGAAAGCCTGAGT	-0.0189

Each sequence was assayed on RARb:RXRa (NR concentration 270 nM, RXRa partner concentration 90 nM) in the same assay as above.
Method in brief: as §1

Sequence	PBM binding z-score
TCATATAGGTACATGCTAGGTGAAAGTCCGATCT	0.432
CGAACTAAGTCAAGGACAGTGAATCTCCGCACGC	0.556
AATACAGGGTCACTAGGCGAGAGTAGGTACGAAT	4.29
CGTCCAAGGTCAAAGGTCAGAGAAGAGATGACGG	5.97
TATAGTTGGTCAAAGGTCACACACTCGAAATGCG	5.04
TTACCAAGGTGAAAGGTTGTTGATGCACGCCTTG	1.63
ACTAGCAGGCCAAGTTTGGGTCGCTCAAACAAAG	0.491
CTCGAAAGGTCGTGCTCAGGTGAGTAGACCAAAC	3.91
GGAACGAGGGCATTCTAGTTGATAGCATGGCGAT	1.58
CCAGACAGCTGAAAGGTAACTCAGTCTGGTACGC	0.0484
CGAACTAGGTCATCCAGAACAGTGAATACATTGA	3.83
TCTTGTAGATCAGCAGATTAAGAAAGCTGGCCAA	-0.229
ACTATTAGTTGACTTAGGGAAACCGATACGACGC	0.0734
CGAACTGGGTCATTGACAGGACAGTGAATAGTAA	2.92
TCTCGGAGGACACCAAGGTCAGAGCTTTCCAGAG	3.27
TCTTGTAGACCAATAGAGGTTAAGAAAGTGCGCT	1.01
GCTAGTTGGTCAGTAAAAAGTCACACACCGGTCG	0.863
AGAACGAGGGCAGGCTGAGTTGATAGCAGAGTAG	1.63
CCGAGGAGGTTATGGGGCATTCAGGCAACGGTGA	1.73
CCTAGCAGGCCAATCTGGGTTACTCAAGGCTTGA	0.268

Sequence	PBM binding z-score
ACTATTAGTTGACTTAGGGCAAGCGATACGACGC	0.892
CCTTACGGGGCACTGACAGGTTATAGCATTTGGA	1.03
ATATGTAGGTTATAGGGTCATTCAGTTTGCGCAT	3.19
ATCTCTAAGTAACAAGTTCAGTGAAAGAGAGGAC	1.57
AGTGAAAGTTCATCTAGGTAACGTAAGATATGCT	4.63
TCTAGTAGATCAATAGAGGTTAAGAAAGTGCGCT	0.908
CCTACTGGGCCAAGGTTATTGATCAGTCAAAGCA	0.659
ATATGTAGGTTAATGGTCATTCAGGTTGGTTCGC	1.45
GATACAGGGTCAGCTAGAGGCCAGTGTATGGAAA	4.15
TAGCCTAGGTCAGGTCGGGCCAGTATACGCTATA	3.24
GCCTGTAGATCAAGGTTAAGAAAGACTAAGCTAA	0.799
CCTATTAGTTAACCATAAGGGCAACCGAAGCTCG	1.41
TAGCCTAGGTCAGATCGGGCCAGAATACGCTATA	2.93
CCTGCTAGGTCATGGTCAGATAATCTACAGTATG	3.92
AGACTGAGGTTAAGATCAGGGAAACAGAATACAT	1.7
GGAACGAGGGCATTCGAGTTGGTAGCATGGCGAT	1.86
TTACCAAGATGAGCTGAGGTCGTTGATCCAACTC	0.279
TCGGCTAGGTCAGTTGGTCAGCTAACGAGCTGCC	3.52
TCTTGTAGATCAAGCCGGTTAAGAAAGCCTGAGT	0.123
